BoNT F protease = BoNT F light chain protease inhibition. Multiplex microsphere protease cleavage assay, flow cytometry. AID 588497. inhibition, % at 10 µM. hit rate 0.22% among 360,000; in the data active means inhibition above about 35%, passing the limit was not always enough; inconclusive means no clear call, values can overlap the other calls
TcdB GH inh = inhibitors of Clostridioides difficile toxin B glycohydrolase. P18177. TcdB glycohydrolase enzymatic assay, plate reader. inhibition, % at 9.99 µM. hit rate 0.24% among 350,000. AID 652162; in the data active means inhibition above about 10%
Autofluor counter = counter-screen for toxin protease inhibitors: compound fluorescence. hit rate 3.1% among 360,000. AID 624483. compound autofluorescence counterscreen, microsphere flow cytometry; stronger effect = higher value. fluorescence intensity (concentration not given with the values); in the data active means fluorescence intensity above about 16000; inconclusive means no clear call, values can overlap the other calls
BoNT-A LC inh2 = BoNT A light chain protease inhibition; hit rate 0.17% among 360,000; inhibition, % at 10 µM; multiplex microsphere protease substrate cleavage, flow cytometry
Anthrax LF inh2 = blocks Bacillus anthracis lethal factor protease | multiplex microsphere protease cleavage assay, LF | P15917 | hit rate 0.12% among 360,000 | inhibition, % at 10 µM
BoNT-A LC CP2 = inhibitors of botulinum neurotoxin A light chain protease | shares compounds with BoNT-A LC inh2 | multiplex microsphere protease cleavage assay, flow cytometry | inhibition, % at 10 µM | hit rate 10% among 150 | AID 602325; in the data active means inhibition above about 24%
Anthrax LF CP2 = inhibitors of Bacillus anthracis lethal factor protease; shares compounds with BoNT-A LC inh2; multiplex microsphere protease cleavage assay; inhibition, % at 10 µM; hit rate 7% among 150; in the data active means inhibition above about 25%
BoNTF LC inh 2 = BoNT/F light chain protease inhibition. shares compounds with BoNT-A LC inh2. multiplex microsphere protease cleavage assay, flow cytometry. inhibition, % at 10 µM. hit rate 7% among 150. AID 602336; in the data active means inhibition above about 25%
Large screens that a line does not name were inactive (follow-up assays come after a bar, where shown). Shown is part of a subset that was picked to be rich in hits. Unless noted, no stated cut-off is given here; in the data, active means inhibition above about 30%; inconclusive means no clear call, values can overlap the other calls; inactive means below that.

Cc1cc2cc(CNC(=O)Nc3cccc(Cl)c3)ccc2n1C	BoNT-A LC inh2 48 | BoNT-A LC CP2 inactive | Anthrax LF CP2 inactive | BoNTF LC inh 2 inactive
Cc1cc2ccccc2n1CCNC(=O)C(C)Oc1ccccc1 (stereo unspecified)	BoNT-A LC inh2 79 | BoNT-A LC CP2 inactive | Anthrax LF CP2 inactive | BoNTF LC inh 2 inactive
COc1ccc2cc(C3=CC(=O)CC(C)(C)C3=O)ccc2c1	Anthrax LF inh2 32 | BoNT-A LC CP2 inactive | Anthrax LF CP2 inactive | BoNTF LC inh 2 inactive
COc1ccc(S(=O)(=O)Nc2ccc3c(c2)C(=O)N([C@H](C)CO)C[C@@H](C)[C@@H](CN(C)S(=O)(=O)c2c(C)noc2C)OCCCC[C@H](C)O3)cc1	none (no result: BoNT F protease, Autofluor counter, BoNT-A LC inh2, Anthrax LF inh2)
Cc1cc2ccccc2n1CCNC(=O)c1ccc(S(=O)(=O)N2CCCCC2)cc1	BoNT-A LC inh2 59 | BoNT-A LC CP2 53 | Anthrax LF CP2 inactive | BoNTF LC inh 2 inactive
Cc1cc2ccccc2n1CCNC(=O)C(C)C	BoNT-A LC inh2 80, Anthrax LF inh2 60 | BoNT-A LC CP2 29 | Anthrax LF CP2 34 | BoNTF LC inh 2 inactive
O=C(/C=C/c1cccc(Cl)c1)NCCc1ccccc1	none (no result: TcdB GH inh)
COc1ccc(CNC(=O)Cc2c[nH]c3ccccc23)cc1OC	none
Cc1cccc(NC(=O)NCc2ccc3c(c2)cc(C)n3C)c1	BoNT-A LC inh2 58 | BoNT-A LC CP2 inactive | Anthrax LF CP2 inactive | BoNTF LC inh 2 inactive
Cc1cc2ccccc2n1CCNC(=O)Cc1ccccc1	BoNT-A LC inh2 72 | BoNT-A LC CP2 24 | Anthrax LF CP2 30 | BoNTF LC inh 2 inactive
Cc1cc(C)c(S(=O)(=O)NCCn2c(C)cc3ccccc32)c(C)c1	BoNT-A LC inh2 42 | BoNT-A LC CP2 inactive | Anthrax LF CP2 inactive | BoNTF LC inh 2 inactive
O=C(N[C@H]1CC[C@@H](CCn2cc(C3(O)CCCC3)nn2)O[C@H]1CO)C1CCC1	none (no result: BoNT F protease, Autofluor counter, BoNT-A LC inh2, Anthrax LF inh2)
C[C@@H]1CN([C@H](C)CO)C(=O)c2cc(-c3ccccc3F)cnc2O[C@@H]1CN(C)C(=O)c1cnccn1	none (no result: BoNT F protease, Autofluor counter, BoNT-A LC inh2, Anthrax LF inh2)
COc1ccc(S(=O)(=O)Nc2ccc3c(c2)CC(=O)N([C@@H](C)CO)C[C@H](C)[C@@H](CN(C)Cc2ccc4c(c2)OCO4)O3)cc1	none (no result: BoNT F protease, Autofluor counter, BoNT-A LC inh2, Anthrax LF inh2)
Fc1ccc(COc2ccccc2CNCc2ccncc2)cc1	none

High-throughput results (PubChem BioAssay)
